From PubChem BioAssay AID1159580 (chemical genetic matrix, 2015) come the findings set out here.

The structures appear in SMILES notation. The campaign covered roughly 5,500 compounds. About 2,000 (36%) were called active. Not shown: some 18% with an inconclusive outcome. The list shows a part of the results. Values without a mark were called inactive. Cut-off read from the data, not from the text of the source: active = normalized growth mostly below about 0.91 (no sharp cut-off); inconclusive = no clear call, values can overlap the other calls; inactive = mostly above about 0.92.

The nature of this assay: chemical genetic growth profiling, strain panel (AID 1159580).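 Note: tested at 20 µM; growth read once vehicle control cultures reached saturation at 30 °C; 1 = growth at the plate median or of vehicle wells; lower values mean less growth of the strain.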 The following applies: S. cerevisiae deletion strains, growth OD.
Where [1] appears, read: locus YAL040C, strain CLN3, hits give low values.
The mark [2] stands for this setting: locus YCL061C, strain MRC1 (second series), hits give low values.
Setting [3] is: locus YDR363W, strain ESC2, hits give low values.
The mark [4] stands for this setting: locus YER002W, strain NOP16, hits give low values.
Setting [5] is: locus YNL175C, strain NOP13, hits give low values.
Setting [6] is: locus YNL197C, strain WHI3, hits give low values.
Setting [7] is: locus YNL224C, strain SQS1, hits give low values.
Where [8] appears, read: locus YOR083W, strain WHI5 (second series), hits give low values.

With `C[N+]1(C)CCC(OC(=O)C(c2ccccc2)c2ccccc2)CC1`, the normalized growth is, setting by setting: under setting [1], 1.08; under setting [2], 0.992; under setting [3], 0.956; under setting [4], 0.999; (locus YMR263W, strain SAP30, hits give low values) 0.987; (locus YMR307W, strain GAS1, hits give low values) 0.988. Besides, the normalized growth was 1.01 (locus YNL153C, strain GIM3, hits give low values); 1.01 under setting [5]; 1.03 under setting [6]; 1.01 under setting [7]; 0.915 (locus YNL322C, strain KRE1, hits give low values); 1.02 under setting [8].
Consider `C[N+]1(C)CCN(c2ccccc2)CC1`, for which the normalized growth reads like this: under setting [1], 0.873 (active); under setting [2], 1; under setting [3], 1.04; under setting [4], 0.961; (locus YGR078C, strain PAC10, hits give low values) 1; (locus YNL128W, strain TEP1, hits give low values) 0.997. In addition, the normalized growth is, setting by setting: under setting [5], 0.974; under setting [6], 0.958; under setting [7], 1; under setting [8], 0.979; (locus YPL241C, strain CIN2, hits give low values) 1.
